Several values for one entry are separate records, joined by “and”; a condition that tells them apart may be missing. Equal values may be shown once. The source holds several records for some structures; these can differ, active in one and inactive in another. Activity calls are given as the source filed them. How the source made its calls: active means hit-call score of the fitted dose curve at least 0.9, where 1 is the maximum; inactive means score below 0.9.
The compounds below were run on Collagen III, COL3A1 (gene 1281) (assay: BSK_hDFCGF_CollagenIII: BioMAP Diversity Plus: hDFCGF Assay for Collagen III Biomarker Activity (AID 2283056)). Settings: primary human foreskin fibroblasts; actives raise or lower the signal.
Protocol: BSK_hDFCGF is a cell-based, multiplexed-readout assay that uses foreskin fibroblast, a human skin primary cell, with measurements taken at 24 hours after chemical dosing in a 96-well plate.BSK_hDFCGF_CollagenIII is an assay component measured in the BSK_hDFCGF assay. It measures Collagen antibody related to regulation of gene expression using ELISA technology.Data from the assay component BSK_hDFCGF_CollagenIII was analyzed into 1 assay endpoint. This assay endpoint, BSK_hDFCGF_CollagenIII, was analyzed with bidirectional fitting relative to DMSO as the negative control and baseline of activity. Using a type of binding reporter, gain or loss-of-signal activity can be used to understand changes in the signaling as they relate to the gene COL3A1. Furthermore, this assay endpoint can be referred to as a primary readout, because this assay has produced multiple assay endpoints where this one serves a signaling function. To generalize the intended target to other relatable targets, this assay endpoint is annotated to the cell adhesion molecules intended target family, where the subfamily is collagen.
The levels of cell surface (or secreted, indicated by the prefix "s") biomarker endpoints were measured by ELISA. Overt cytotoxicity to cells in confluent adherent cultures (all systems other than the BT system) was assessed by measuring total protein levels using sulforhodamine B (SRB) staining in parallel cultures at the time of biomarker measurements, indicated as SRB endpoints. For proliferation assays for adherent cell types, individual cell types are cultured at sub-confluence and relative cell numbers quantified by SRB staining at time points optimized for each system (48 h: 3C and CASM3C systems; 72 h: BT and HDF3CGF systems; 96 h: SAg system). SRB was performed by staining cells with 0.1% SRB after fixation with 10% TCA and reading wells at 560 nm.Viability and proliferation of PBMC (T cells) was quantified by Alamar Blue reduction for the SAg and BT systems. For PBMC viability (referred to as PBMC Cytotoxicity within the assay endpoint names), cells were plated (75,000/well in a 96-well plate) and then chemical samples added for 1 h before addition of activators, SEB and TSST-1 (20 ng/mL final concentration each). Cells were incubated for 90 h. Then, Alamar Blue (20 uL/well) (Invitrogen, Cat DAL1100) was added for 6 h, and the plates were read with a fluorescence microplate reader at 546/580 nm (excitation/emission). For PBMC proliferation, cells were plated and activated as above but incubated for only 16 h prior to addition of Alamar Blue. Plates were read after 6 h.

Structure (SMILES) | AC50 | outcome
CCN(CC)CCNc1ccc(CNC=O)c2sc3ccc(OC)cc3c(=O)c12 | 16.2 µM (active) | –
C=C(C)C(=O)OCCC(F)(F)C(F)(F)C(F)(F)C(F)(F)C(F)(F)C(F)(F)F | – | inactive
NCC(F)(F)C(F)(F)C(F)(F)C(F)(F)C(F)(F)C(F)(F)C(F)(F)F | – | inactive
NC(=O)N(O)[C@@H]1C=C[C@H](Oc2cccc(Oc3ccc(F)cc3)c2)C1 | – | inactive
CCCCC(CC)COC(=O)CCCCC(=O)OCc1ccccc1 (stereo not given) | – | inactive
CCCCCCC(=O)O | – | inactive
CCCCCCCCCCCCCCCS(=O)(=O)Oc1ccccc1 | – | inactive
CCc1nn(C2CCCCC2)c2cc(C3(C#N)CCC(C(=O)O)CC3)ccc12 (stereo not given) | 1.75 µM (active) | –
CCCCCCCCCCCCc1ccccc1S(=O)(=O)O | 8.62 µM (active) | –
NC(=O)N1C(=O)C(C(=O)c2cc(Cl)cs2)c2cc(F)c(Cl)cc21 (stereo not given) | 4.54 µM (active) | –
CCCCCCCCCCCCCC[N+](C)(C)C | 1.59 µM (active) | –
CCc1ccc(CCOc2ccc(CC3SC(=O)NC3=O)cc2)nc1 (stereo not given) | – | inactive
CC(C)(C)c1cc(C(C)(C)C)c(O)c(C(C)(C)C)c1 | 29.3 µM (active) | –
CC(C)(C)CC(C)(C)c1ccc(O)c(-n2nc3ccccc3n2)c1 | – | inactive
Oc1cccc(O)c1 | – | inactive
OCCC(F)(F)C(F)(F)C(F)(F)C(F)(F)C(F)(F)C(F)(F)C(F)(F)C(F)(F)F | 18.3 µM (active) and 11.9 µM (active) | inactive
OCCC(F)(F)C(F)(F)C(F)(F)C(F)(F)C(F)(F)C(F)(F)F | 46.3 µM (active) | inactive
CN(C)C=O | – | inactive
Cc1cc(CCN2CCN(c3nsc4ccccc34)CC2)cc2c1NC(=O)CC2(C)C | 9.12 µM (active) | –

Structure (SMILES) | AC50 | outcome
c1ccc2c(c1)ccc1ccccc12 | – | inactive
COc1ccc([N+](=O)[O-])cc1N | – | inactive
COC(=O)CCCCC(=O)OC | – | inactive
CC(C)CCCCCCOC(=O)CCCCC(=O)OCCCCCCC(C)C | – | inactive
OC1CCC(C2CCCCC2)CC1 (stereo not given) | – | inactive
CC[C@H](C)[C@@H](C(=O)O)n1sc2ccccc2c1=O | – | inactive
N#C[C@@H]1CC(F)(F)CN1C(=O)CNC1CC2CCC(C1)N2c1ncccn1 (stereo not given in full) | – | inactive
ClC1=C(Cl)C(Cl)(Cl)C(Cl)=C1Cl | 14 µM (active) | –
FC(F)(I)C(F)(F)C(F)(F)C(F)(F)C(F)(F)C(F)(F)I | 4.16 µM (active) [middle of 5 runs] | –
CN1CCN(c2ccccc2/C=C2\SCCN(c3ccc(Cl)c(Cl)c3)C2=O)CC1 | 13.7 µM (active) | –
CCCCCCCCCCCCN1CCCC1=O | 14.4 µM (active) | –
O=[N+]([O-])c1ccc(O)cc1 | – | inactive
CCCCCCCCC(=O)O | – | inactive
CC#C[C@]1(O)CC[C@H]2[C@@H]3CCC4=CC(=O)CCC4=C3[C@@H](c3ccc(N(C)C)cc3)C[C@@]21C | 12.9 µM (active) | –
C[C@@H]1C[C@H]2[C@@H]3CCC4=CC(=O)C=C[C@]4(C)[C@@]3(F)[C@@H](O)C[C@]2(C)[C@@]1(O)C(=O)COP(=O)(O)O | – | inactive
CN1CCC[C@H]1c1cccnc1 | – | inactive
O=C(OCCOCCOC(=O)c1ccccc1)c1ccccc1 | – | inactive
c1ccc2c(c1)Cc1ccccc1-2 | – | inactive
Cc1oc(-c2ccccc2)nc1CCOc1ccc(C[C@H](Nc2ccccc2C(=O)c2ccccc2)C(=O)O)cc1 | 3.34 µM (active) | –

Source: PubChem BioAssay (EPA / NIEHS)
